M1 antagonist – antagonists of rat M1 muscarinic receptor; CHO-M1 cells, Fluo-4 calcium, ACh EC80 antagonist mode; active compounds read low; P08482; 64,000 compounds, 3.4% hits; B-score at 10 µM; AID 628;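 active = calcium fluorescence response, raw or row-and-column corrected B-score, differing from the plate sample mean either way at a set confidence level, mostly lower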
FXIa mix inh – factor XIa (human) inhibition, mixture screen | P03951 | purified FXIa, fluorogenic substrate, pooled mixtures | inhibition, % at 5 µM | 62,000 compounds, 0.19% hits;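 also: each value is inhibition by a whole ten-compound pool holding the compound; 0% = enzyme with no mixture and 100% = wells lacking enzyme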
M1 ag – agonists of M1 muscarinic receptor | 64,000 compounds, 3% hits | CHO-M1 cells, Fluo-4 calcium fluorescence, agonist mode; active compounds read high | B-score at 10 µM;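 active = fluorescence rise, raw or as B-score row- and column-corrected plate score, outside the 99.7% band of its plate's samples, either direction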
D1 mod – allosteric modulators of human D1 dopamine receptor. P21728. HEK293 D1, CRE-luciferase, dopamine EC30 potentiation; actives deviate in either direction. B-score at 10 µM. 58,000 compounds, 5.9% hits. AID 641;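 active = luminescence count or its row- and column-corrected plate score outside the 99.7% band of the plate's sample wells, on either side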
hDAT+cocaine – changed human dopamine transporter uptake under cocaine IC80; Q01959; LLC-PK1 hDAT cells, [14C]-dopamine uptake with cocaine IC80; actives deviate in either direction; B-score at 10 µM; 110,000 compounds, 1.3% hits; AID 449768;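 active = Z score or B-score, a plate-position-corrected score, falls beyond the plate's 99.7% confidence bounds, in either direction; inactive = both scores lie inside the 99.7% bounds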;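 also: scored against the spread of the other compound wells on the same plate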
FXIIa mix inh – factor XIIa (human) inhibition, mixture screen; 62,000 compounds, 0.2% hits; P00748; inhibition, % at 5 µM; purified FXIIa, fluorogenic substrate, pooled mixtures;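 also: 0% = enzyme without compound and 100% = no enzyme blank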
Target sequence (P00748 20-372 limits assumed): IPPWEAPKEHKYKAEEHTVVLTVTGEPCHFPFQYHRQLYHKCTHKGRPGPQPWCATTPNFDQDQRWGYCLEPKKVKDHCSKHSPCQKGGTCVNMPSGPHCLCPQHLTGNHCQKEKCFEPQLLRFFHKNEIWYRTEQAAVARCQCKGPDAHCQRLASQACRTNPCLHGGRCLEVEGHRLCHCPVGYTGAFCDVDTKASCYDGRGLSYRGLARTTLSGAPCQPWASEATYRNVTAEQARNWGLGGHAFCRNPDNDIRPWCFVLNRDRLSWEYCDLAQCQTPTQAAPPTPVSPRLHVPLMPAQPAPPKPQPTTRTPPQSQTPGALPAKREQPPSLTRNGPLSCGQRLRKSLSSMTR
Target sequence (P00748 373-615 limits assumed): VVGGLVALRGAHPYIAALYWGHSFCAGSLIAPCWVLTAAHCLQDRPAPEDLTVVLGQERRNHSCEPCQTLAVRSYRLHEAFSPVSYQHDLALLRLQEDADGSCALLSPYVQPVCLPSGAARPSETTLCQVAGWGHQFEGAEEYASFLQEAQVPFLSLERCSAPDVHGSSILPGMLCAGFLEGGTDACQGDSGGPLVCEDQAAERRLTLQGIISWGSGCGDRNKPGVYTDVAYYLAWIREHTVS
* hit, by the source's call; · = no result shown. A selection: hits, their analogues and other compounds. The true share with any hit is near 7.4%. Rule as the data show it, unless noted: active = inhibition above about 20% (passing the limit was not always enough); inactive = the rest.

SMILES | M1 antagonist | FXIa mix inh | M1 ag | D1 mod | hDAT+cocaine | FXIIa mix inh
CC(C)Cc1nc2oc3c(N4CCN(CCO)CC4)ncnc3c2c2c1CCCC2 | -0.0403 | 4.3 | 0.287 | 1.99 | 2.43* | 7.4
O=C1NC(=S)S/C1=C1\Sc2ccccc2N1CCCS(=O)(=O)O | 0.05 | 2.9 | -1.54 | -2.87* | -0.966 | -11.3
COc1cc(OC)c(OC)cc1CN1CCc2ccccc2C1 | · | · | · | · | -0.455 | ·
c1ccc2c(c1)OCC(c1nnc3sc(-c4cnccn4)nn13)O2 (stereo not given) | · | -5.3 | · | 0.589 | 0.297 | 0.3
O=C(Nc1c(C(=O)O)[nH]c2ccccc12)NC1CCCCC1 | 0.479 | 3.7 | -0.154 | -0.509 | -2.06* | -2.9
CCCC(=O)Nc1sc(C(=O)OC)c(C)c1C(N)=O | 0.0322 | 1.9 | 0.0368 | -0.0593 | 0.928 | -7.4
Cc1ccccc1OCCCCCn1ccnc1 | -0.0444 | 8.0 | -0.691 | -0.434 | -0.054 | 13.2
COc1ccccc1NC(=O)CSc1nc(O)cc(=O)[nH]1 | -0.96 | · | 0.179 | -0.47 | 0.209 | ·
O=C(c1ccc(S(=O)(=O)N2CCOCC2)cc1)N1CCN(C2=NS(=O)(=O)c3ccccc32)CC1 | · | · | · | · | -1.18 | ·
CCCOc1ccc(C(C(=O)OCCN(CC)CC)c2ccccc2)cc1 (stereo not given) | · | · | · | · | -0.957 | ·
COc1ccc(-c2nn3c(-c4ccc(F)cc4)nnc3s2)cc1 | -2.43 | -0.4 | -0.209 | 0.991 | 0.726 | 4.0
COc1cc(C)nc(N2CCCC(C(=O)Nc3cccc(Cl)c3C)C2)n1 (stereo not given) | -0.0453 | 21.2* | -0.781 | 0.885 | 0.0792 | 4.1
CCCCSc1ccc2nc(-c3ccc(C#N)cc3)cn2c1 | · | · | · | · | 2.45* | ·
CC(=O)N(Cc1ccc(F)cc1)C1=C(NCc2ccccc2)C(=O)c2ccccc2C1=O | · | · | · | · | -4.28* | ·
COc1ccc(C[C@H]2CN3C(=NC[C@@H]3C(C)C)N2CCNC(=O)c2ccc(C)c(Br)c2)cc1 | · | · | · | · | -3.15* | ·
CC(NS(=O)(=O)c1ccccc1)C(=O)NCc1ccco1 (stereo not given) | · | · | · | · | 0.0831 | ·
OC(CNc1ccccc1)COc1ccc(OCC(O)CNc2ccccc2)cc1 (stereo not given) | · | · | · | · | 1.89 | ·
COc1ccc2c(c1)CCCC21NC(=O)N(CC(N)=O)C1=O (stereo not given) | · | · | · | · | -0.197 | ·
COc1ccc(-n2c(SCC(=O)Nc3nccs3)nc3c(c2=O)SC(C)C3)cc1 (stereo not given) | 0.818* | 11.3 | 0.0173 | · | 1.86 | -12.1
CCOC(=O)c1nnn(-c2nonc2-n2cccc2)c1CN1CCCCC1 | -0.936 | 6.1 | 1.35 | -0.0941 | 1.89 | 5.4
CC(C)(C)n1nnnc1CN(Cc1ccco1)Cc1cc2cc3c(cc2[nH]c1=O)OCO3 | 0.707 | 5.3 | -0.704 | 0.652 | 1.52* | 3.5
COc1ccc(Cn2c(O)cc(=O)[nH]c2=O)cc1 | 0.145 | · | -0.239 | · | 0.753 | ·
COc1ccc(NC(=O)CN(c2ccc(C)cc2)S(C)(=O)=O)c(OC)c1 | 0.0641 | 0.3 | -0.124 | -0.702 | -0.385 | -47.9
Cc1csc(SCC(=O)c2cc(C)n(Cc3cccs3)c2C)n1 | -1.29 | 16.0 | 0.475 | -5.22* | -0.0263 | 0.2
COC(=O)CCn1nnc(-c2cccs2)n1 | 1.67* | 4.1 | 0.93 | -0.304 | 0.143 | 6.1
SMILES | M1 antagonist | FXIa mix inh | M1 ag | D1 mod | hDAT+cocaine | FXIIa mix inh
O=C(COc1ccc(Cl)cc1Cl)N1CCCN(C(=O)COc2ccc(Cl)cc2Cl)CC1 | · | · | · | · | 1.45 | ·
CN1CCN(Cc2nc(N)nc(Nc3ccc4c(c3)OCCO4)n2)CC1 | 1.26* | 8.9 | 0.295 | 0.0202 | -0.357 | -0.2
O=C(CCn1c(=O)oc2ccccc21)N1CCN(c2ccccc2Cl)CC1 | -0.000286 | 3.9 | -0.0132 | 1.36 | 3.45* | 6.0
COc1ccc(S(=O)(=O)Cc2ccc(C(=O)N3CCc4ccccc4C3)o2)cc1 | 0.182 | 3.8 | 0.261 | -0.0217 | 2.42* | 12.8
CCOC(=O)N1CCC(NS(=O)(=O)c2ccc3c(c2)oc(=O)n3C)CC1 | -0.349 | -4.5 | -1.56 | 0.0669 | -1.18 | -16.7
CCOC(=O)c1cccc(NC(=O)c2cccs2)c1 | 0.307 | 1.6 | -0.0551 | 0.915 | 0.871 | 8.1
O=C(NC1(C(F)(F)F)NC(=O)N(C2CCCCC2)C1=O)c1cccs1 (stereo not given) | -0.111 | -6.0 | 0.187 | 0.0285 | -3.31* | 3.2
O=C(c1c[nH]c2ccc(F)cc2c1=O)N1CCCCCC1 | · | · | · | · | -0.0018 | ·
CCC(C)C(NC(C)=O)C(=O)NC(=O)NC(c1ccccc1)c1ccccc1 (stereo not given) | · | · | · | · | 0.777 | ·
C=CCn1c(C)cc(C(=O)CSc2nnc(NCc3ccccc3)s2)c1C | 1.88* | 2.1 | -0.0652 | 0.0351 | · | 28.0
Cc1cccc(NC(=O)c2cnc3ccccn3c2=O)c1 | -0.447 | 9.9 | 0.606 | -4.25* | -0.119 | 0.1
Nc1nc(Nc2ccccc2)nc2ccccc12 | -0.806 | -27.3 | 0.0835 | -5.55* | 0.131 | 5.0
COc1ccc(OCC(=O)OCCN2C(=O)c3ccccc3C2=O)cc1 | 0.915 | -0.7 | 0.284 | 0.831 | 1.37 | 4.3
CC(C)OC(=O)C1C(=O)CC(C)(O)C(C(=O)OC(C)C)C1c1cccc(O)c1 (stereo not given) | -0.425 | 5.4 | -0.0316 | -0.328 | · | 1.1
Cc1ccc2nc(-c3ccc(NC(=O)CN(c4ccccc4C)S(C)(=O)=O)cc3)sc2c1 | · | · | · | · | 0.464 | ·
Cc1ccc(Cl)c(OCC(=O)Nc2ccc3c(c2)OCCO3)c1 | -0.308 | 1.9 | 4.32* | -0.783 | -0.018 | 0.8
COc1ccc(OC)c(-c2cc(C(=O)Nc3c(C)nn(Cc4ccccc4)c3C)no2)c1 | 0.574 | 20.3* | 0.27 | 1.96 | -1.4 | 8.8
Cc1nc(C(=O)NC2CC2)sc1C1(C)CC(c2ccccc2)=NO1 (stereo not given) | · | · | · | · | 0.341 | ·
Cc1cc(N)n(-c2ccccc2)n1 | -0.266 | -5.9 | -1.5 | 0.874 | · | 8.6
CCN(CC)CCCN(Cc1cc2cc(OC)c(OC)cc2[nH]c1=O)C(=O)Nc1ccccc1 | · | · | · | · | -0.0466 | ·
CCCCn1c2c(c(=O)n(C)c1=O)C(c1ccc(OC)cc1)N1CCCCCC1=N2 (stereo not given) | -1.53 | 1.0 | -0.17 | 2.17 | 0.61 | -9.0
O=C(COC(=O)C1CCN(S(=O)(=O)c2cccs2)CC1)c1cc2ccccc2o1 | -0.445 | -37.2 | -1.04 | 0.115 | 1.02 | -11.4
COc1ccc(Cl)cc1C(=O)Nc1ccccc1N1CCN(C)CC1 | 0.53 | 2.6 | -0.0197 | -3.2 | 3.49* | 1.9
Cc1ccc(Cl)cc1N1CCN(C(=O)CCC(=O)O)CC1 | 1.04 | 6.5 | 0.93 | 0.00247 | -3.04* | -13.0
COC(=O)c1cc(Br)c(=O)n(-c2ccc(C(C)=O)cc2)c1 | 1.11 | 1.5 | -0.096 | -0.166 | · | 21.3*

From PubChem
